{"source": "paper PMC4336329", "about": "(PLoS ONE, 2015)", "note": "About 2,200 (0.71%) of roughly 310,000 compounds showed an effect of 50% or more. Effects have a minus sign here. The entries come from a sample that favours strong results as a whole.", "data": [{"biological_target": "human ether-à-go-go-related gene (hERG) potassium channel (human, UniProt Q12809)", "sequence (Q12809 whole entry, looked up)": "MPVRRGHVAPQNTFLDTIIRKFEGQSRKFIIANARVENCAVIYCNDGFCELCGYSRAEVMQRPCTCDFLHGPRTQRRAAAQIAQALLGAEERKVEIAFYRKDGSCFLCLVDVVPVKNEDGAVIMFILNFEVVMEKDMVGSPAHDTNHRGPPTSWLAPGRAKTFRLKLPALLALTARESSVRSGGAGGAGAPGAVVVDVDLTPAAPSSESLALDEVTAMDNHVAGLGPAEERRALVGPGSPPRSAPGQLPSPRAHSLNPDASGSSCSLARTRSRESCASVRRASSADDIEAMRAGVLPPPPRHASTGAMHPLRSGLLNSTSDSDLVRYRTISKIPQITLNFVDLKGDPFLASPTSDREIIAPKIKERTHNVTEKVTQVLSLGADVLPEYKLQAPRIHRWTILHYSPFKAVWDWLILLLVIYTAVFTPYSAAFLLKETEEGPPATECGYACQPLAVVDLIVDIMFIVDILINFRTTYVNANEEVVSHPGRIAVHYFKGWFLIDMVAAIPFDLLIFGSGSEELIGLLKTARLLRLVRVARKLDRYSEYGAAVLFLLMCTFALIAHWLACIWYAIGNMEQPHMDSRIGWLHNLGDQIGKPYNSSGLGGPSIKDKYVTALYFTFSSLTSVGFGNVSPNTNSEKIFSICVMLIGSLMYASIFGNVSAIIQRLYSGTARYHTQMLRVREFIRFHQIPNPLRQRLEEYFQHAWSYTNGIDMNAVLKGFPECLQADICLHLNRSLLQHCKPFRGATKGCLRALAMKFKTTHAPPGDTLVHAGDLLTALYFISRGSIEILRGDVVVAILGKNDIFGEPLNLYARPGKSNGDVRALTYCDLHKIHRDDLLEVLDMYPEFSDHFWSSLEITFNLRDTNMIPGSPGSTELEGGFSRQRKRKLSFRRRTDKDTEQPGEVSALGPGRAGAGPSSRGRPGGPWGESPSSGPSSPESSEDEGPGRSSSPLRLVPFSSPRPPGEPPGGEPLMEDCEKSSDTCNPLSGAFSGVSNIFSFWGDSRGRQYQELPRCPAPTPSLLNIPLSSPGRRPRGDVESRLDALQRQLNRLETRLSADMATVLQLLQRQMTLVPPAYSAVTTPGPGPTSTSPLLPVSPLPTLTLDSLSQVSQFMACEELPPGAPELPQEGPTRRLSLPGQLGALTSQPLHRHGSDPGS", "assay": "primary screen, population patch clamp on CHO cells stably expressing hERG; higher = less effect of the substance", "units": {"hERG current change (%, negative = inhibition) at 1uM": "%"}, "values": [{"smiles": "CC(=O)c1ccc(S(=O)(=O)Nc2ccccc2C(=O)NC2CC2)cc1", "hERG current change (%, negative = inhibition) at 1uM": 9.72}, {"smiles": "CS(=O)(=O)c1ccc(S(=O)(=O)N2CCC(CO)(CCCc3ccccc3)CC2)cc1", "hERG current change (%, negative = inhibition) at 1uM": 4.47}, {"smiles": "Cc1[nH]nc(N)c1-c1ccc(Cl)cc1", "hERG current change (%, negative = inhibition) at 1uM": 3.97}, {"smiles": "Cc1ccc(C(=O)c2coc3cc([N+](=O)[O-])c(O)c([N+](=O)[O-])c23)cc1", "hERG current change (%, negative = inhibition) at 1uM": 7.26}, {"smiles": "COc1ccc(CN2CCC(CO)(CCOc3ccccc3)CC2)c(OC)c1C", "hERG current change (%, negative = inhibition) at 1uM": -81.6}, {"smiles": "CCOc1ccc(OCC(=O)OCC(=O)N(CC(C)C)c2c(N)n(Cc3ccccc3)c(=O)[nH]c2=O)cc1", "hERG current change (%, negative = inhibition) at 1uM": 5.08}, {"smiles": "CC(C)(C)C(=O)Cn1c(NCCCl)nc2ccccc21.Cl", "hERG current change (%, negative = inhibition) at 1uM": 13.8}, {"smiles": "CC(=O)c1ccc(Nc2c3c(c(C#N)c4nc5ccccc5n24)CCC3)cc1", "hERG current change (%, negative = inhibition) at 1uM": -67}, {"smiles": "N#C/C(=C/c1ccc(Cl)cc1)NC(=O)c1ccccc1", "hERG current change (%, negative = inhibition) at 1uM": 12.2}, {"smiles": "COc1ccc(C[C@H]2c3cc(O)c(OC)cc3CC[N+]2(C)[O-])cc1O", "note": "(some centres unmarked)", "hERG current change (%, negative = inhibition) at 1uM": 16.9}, {"smiles": "O=C(Nc1ccnn1C1CCN(CCCC2CCCC2)CC1)c1ccccc1Cl", "hERG current change (%, negative = inhibition) at 1uM": -99}, {"smiles": "O=c1c2ccccc2ncn1-c1ccc2c(c1)OCCO2", "hERG current change (%, negative = inhibition) at 1uM": 2.75}, {"smiles": "CC1CCC(NC(=O)Cn2cnc3sccc3c2=O)CC1", "note": "(centres unmarked)", "hERG current change (%, negative = inhibition) at 1uM": 3.74}, {"smiles": "CCN(CC1CCCO1)C(=O)c1cc(COc2ccc(F)cc2F)on1", "note": "(centres unmarked)", "hERG current change (%, negative = inhibition) at 1uM": 2.73}, {"smiles": "CCN(CC)CCNC(C(=O)Nc1ccc([N+](=O)[O-])cc1Br)c1ccccc1", "note": "(centres unmarked)", "hERG current change (%, negative = inhibition) at 1uM": -86.5}, {"smiles": "O=C1CC(N2CCN(C/C=C/c3ccccc3)CC2)C(=O)N1Cc1cccs1", "note": "(centres unmarked)", "hERG current change (%, negative = inhibition) at 1uM": -50.8}, {"smiles": "COc1ccc(C2c3ccc4ccccc4c3Oc3ncn(CCO)c(=N)c32)cc1", "note": "(centres unmarked)", "hERG current change (%, negative = inhibition) at 1uM": -61.7}, {"smiles": "CCOc1ccccc1CNCCc1ccc2c(c1)OCO2.Cl", "hERG current change (%, negative = inhibition) at 1uM": 1.75}, {"smiles": "O=C(NCc1ccco1)c1ccc2c(=O)n(CC3CCCO3)c(=S)[nH]c2c1", "note": "(centres unmarked)", "hERG current change (%, negative = inhibition) at 1uM": 4.98}, {"smiles": "O=C(CN1C(=O)C2CCCCN2C(=O)c2ccccc21)N1CCCc2ccccc21", "note": "(centres unmarked)", "hERG current change (%, negative = inhibition) at 1uM": 15.1}, {"smiles": "CCOC(=O)C1(Cc2ccccc2)CCN(Cc2cccc(OC)c2O)CC1", "hERG current change (%, negative = inhibition) at 1uM": -31}, {"smiles": "CN1C(=O)c2ccccc2C(C(=O)O)C1c1cccc(Cl)c1", "note": "(centres unmarked)", "hERG current change (%, negative = inhibition) at 1uM": 8.65}, {"smiles": "CCOc1cc(C2NC(=O)NC(C)=C2C(=O)OC(C)CC)cc(Br)c1O", "note": "(centres unmarked)", "hERG current change (%, negative = inhibition) at 1uM": 10.2}, {"smiles": "O=C(c1ccc(CNc2c(N3CCCC3)c(=O)c2=O)cc1)N1CCc2ccccc2C1", "hERG current change (%, negative = inhibition) at 1uM": -3.76}, {"smiles": "Cc1cc(-c2ccccc2)cc(-c2ccccc2)[n+]1CCc1ccccc1.[O-][Cl+3]([O-])([O-])[O-]", "hERG current change (%, negative = inhibition) at 1uM": -78.4}, {"smiles": "CCOC(=O)c1ccc(NC(=O)CSc2ccc(-c3ccncc3)nn2)cc1", "hERG current change (%, negative = inhibition) at 1uM": 9.76}, {"smiles": "C=CCn1c(SCC(=O)Nc2ccc(C(=O)OC(C)C)cc2)nnc1-c1cccs1", "hERG current change (%, negative = inhibition) at 1uM": 9.31}, {"smiles": "COc1ccc(/C=C2\\SC(=S)N(CC(=O)NC3CCS(=O)(=O)C3)C2=O)cc1", "note": "(centres unmarked)", "hERG current change (%, negative = inhibition) at 1uM": 17.2}, {"smiles": "NNc1nnc2c3cc(F)ccc3n(Cc3ccccc3)c2n1", "hERG current change (%, negative = inhibition) at 1uM": 2.58}, {"smiles": "CCOC(=O)c1cc2c(=O)n3ccccc3nc2n(CCCOC)c1=NC(=O)c1cccnc1", "hERG current change (%, negative = inhibition) at 1uM": -18.4}, {"smiles": "CCN(CC(=O)NCc1ccc(Cl)cc1)C(=O)/C=C/c1cc(OC)c(OC)c(OC)c1", "hERG current change (%, negative = inhibition) at 1uM": 11.2}, {"smiles": "C=C(C)COc1ccc(-c2nc(N)ncc2Oc2ccc(OC)cc2)c(O)c1", "hERG current change (%, negative = inhibition) at 1uM": -5.45}, {"smiles": "N=c1c(C(=O)NCC2CCCO2)cc2c(=O)n3ccccc3nc2n1Cc1ccccc1", "note": "(centres unmarked)", "hERG current change (%, negative = inhibition) at 1uM": -72.3}, {"smiles": "O=C(Nc1ccccc1)N(CCCN1CCOCC1)Cc1cccs1", "hERG current change (%, negative = inhibition) at 1uM": -29.2}, {"smiles": "Cc1csc(SC(C)C(=O)NC2CCCCC2C)n1", "note": "(centres unmarked)", "hERG current change (%, negative = inhibition) at 1uM": 7.18}, {"smiles": "CN(C)CCSCc1nnc2n1-c1ccc(Cl)cc1C(c1ccccc1Cl)=NC2.c1ccccc1", "hERG current change (%, negative = inhibition) at 1uM": -51.9}, {"smiles": "O=C(NCc1ccncc1)c1cc(S(=O)(=O)N2CCOCC2)c(Cl)cc1Cl", "hERG current change (%, negative = inhibition) at 1uM": 12.6}, {"smiles": "Cc1nn2c(NCCOCCO)c3c(nc2c1-c1ccccc1)CCC3", "hERG current change (%, negative = inhibition) at 1uM": -9.29}, {"smiles": "N#Cc1cc2c(nc1SCC(=O)NCc1ccc3c(c1)OCO3)CCCCC2", "hERG current change (%, negative = inhibition) at 1uM": 1.91}, {"smiles": "CC(CCc1ccc(O)cc1)NCc1ccc(Cl)cc1Cl", "note": "(centres unmarked)", "hERG current change (%, negative = inhibition) at 1uM": -10.9}, {"smiles": "Cc1ccc(CNC(=O)[C@H](C)NC(=O)C2CCN(C(=O)[C@@H](N)CC(C)C)CC2)cc1", "hERG current change (%, negative = inhibition) at 1uM": 6.77}, {"smiles": "CC(=O)Nc1ccc(CNc2ncnc3ccc(-c4c(C)noc4C)cc23)cc1", "hERG current change (%, negative = inhibition) at 1uM": 11.5}, {"smiles": "Cc1ccc(CCC(=O)Nc2ccccc2F)s1", "hERG current change (%, negative = inhibition) at 1uM": 4.84}, {"smiles": "CCCc1[nH]n(-c2ccc(F)cc2)c(=O)c1C=Nc1cccc(F)c1", "hERG current change (%, negative = inhibition) at 1uM": 16.9}, {"smiles": "COc1ccccc1N1CCN(CCCCOc2cccc3ccccc23)CC1.Cl", "hERG current change (%, negative = inhibition) at 1uM": 9.44}, {"smiles": "CC1(C)Cc2c(cnn2-c2ccc(F)cc2)C(NC(=O)C2=NNC(=O)CC2)C1", "note": "(centres unmarked)", "hERG current change (%, negative = inhibition) at 1uM": -52.1}, {"smiles": "N#Cc1ccc(C(=O)Nc2nc(-c3cccs3)c(C(=O)C(F)(F)F)s2)cc1", "hERG current change (%, negative = inhibition) at 1uM": -18.6}, {"smiles": "COc1cccc(NC(=O)CSc2nnc(-c3ccoc3C)n2-c2ccccc2)c1", "hERG current change (%, negative = inhibition) at 1uM": -17.5}, {"smiles": "O=C(CN1CCN(Cc2ccccc2Cl)CC1)N=Nc1c(O)[nH]c2ccccc12", "hERG current change (%, negative = inhibition) at 1uM": -5.17}, {"smiles": "Cc1cc(C)nc(N2CCC(C(=O)NCc3ccccc3F)CC2)n1", "hERG current change (%, negative = inhibition) at 1uM": 1.75}, {"smiles": "O=[N+]([O-])c1ccc(N2CCN(c3cccc(Cl)c3)CC2)cn1", "hERG current change (%, negative = inhibition) at 1uM": -59.8}, {"smiles": "O=C(c1ccc(-c2ccc([N+](=O)[O-])cc2)o1)N1CCCCCCC1", "hERG current change (%, negative = inhibition) at 1uM": -6.48}, {"smiles": "CCOc1ccc(CN(C)C(C)C(=O)NCCc2ccc(F)cc2)cc1", "note": "(centres unmarked)", "hERG current change (%, negative = inhibition) at 1uM": -57.1}, {"smiles": "CCC(Oc1ccccc1)C(=O)N(C)CC(=O)N(CC(C)C)c1c(N)n(CC(C)C)c(=O)[nH]c1=O", "note": "(centres unmarked)", "hERG current change (%, negative = inhibition) at 1uM": 7.85}, {"smiles": "CCCN(CCC)CCCNC(=O)c1cn(CC)c2ccc(S(=O)(=O)N3CCc4ccccc4C3)cc2c1=O", "hERG current change (%, negative = inhibition) at 1uM": -47.9}, {"smiles": "O=C1NCCc2c1[nH]c1ccccc21", "hERG current change (%, negative = inhibition) at 1uM": -4.21}]}]}
